Hit rate of the full screen: of about 2,500 compounds, about 1,100 (44%) were called active. The set was probably picked from earlier hits. Some of the results follow. Values without a mark were called inactive.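 How the source made its calls: active means inhibition above 50% at 4 µM in the single-point screen; inactive means inhibition of 50% or less.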

A short description of the test: blockers of TNF-a NF-kB luciferase induction – cell-based, HEK293T NF-kB-Luc, luminescence, selectivity assay for NOD1/NOD2 signaling inhibitor project, primary screen (AID 1852). The note with it: TNF-a induced, 14 h, at 4 µM, active compounds read high.
One may read the inhibition as the drop in the measured response relative to a control, in per cent. Consider `O=C(Nc1ccc(F)c([N+](=O)[O-])c1)c1cccs1`, for which the inhibition was 4.2%.

Regarding `Cc1onc(-c2ccccc2)c1C(=O)Nc1ncc([N+](=O)[O-])s1`, the inhibition is 48.5%.

Take `Cc1[nH]n(-c2ccccc2)c(=O)c1/C=N/NC(=O)c1cccc(F)c1`: the inhibition is -0.8%.

For the compound `CCCNc1c(NS(=O)(=O)c2ccc3c(c2)CCCC3)c(=O)oc2ccccc12`, the inhibition was -3.6%.

On to `COc1cc(Nc2c3ccccc3nc3ccccc23)cc(OC)c1OC`, for which the inhibition was -0.2%.

For the compound `O=C(c1cnn(C(=O)c2ccc(O)cc2)c1)c1ccccc1O`, the inhibition is 9.9%.

On to `COc1ccccc1C(=O)NCc1ccc(-c2nc3ccccc3s2)cc1`, for which the inhibition is 14.3%.

For the compound `O=C(O)c1cccc(N/N=C/c2cccs2)c1`, the inhibition was -23%.

As to `O=C(CN1CCCCCC1)Nc1ccc(Br)cn1`, the inhibition is -21.9%.

Regarding `Fc1ccccc1/C=N/Nc1nc(-c2ccccn2)nc2ccccc12`, the inhibition was 98.7% (active).

Consider `O=c1nc(/C=C/c2ccccc2C(F)(F)F)cc(C(F)(F)F)[nH]1`, for which the inhibition is -14.4%.

As for `CC1CCN(Cc2c(C(=O)N/N=C/c3cc(Br)ccc3O)nnn2-c2nonc2N)CC1`, the inhibition was 95.1% (active).

For the compound `COc1cc(C)ccc1OCCCOc1ccccc1Cl`, the inhibition was 90.6% (active).

Turning to `COc1cccc(/C=C/c2ccc3cccc(O)c3n2)c1OC`, the inhibition is -20%.

For the compound `O=C(CCl)N1c2ccccc2SCC1c1ccccc1` (centres undefined), the inhibition was 32.2%.

With `Cc1cc(C)cc(OCC(=O)OC/C(O)=C(\C#N)c2nc3ccccc3[nH]2)c1`, the inhibition is 103% (active).

Take `Cc1cc(Cl)c(S(=O)(=O)N2CCCCCC2)cc1OCC(=O)NC1CCCCC1`: the inhibition was 55.3% (active).

For `O=c1c2ccccc2nc(/C=C/c2cc(Br)ccc2O)n1CCCO`, the inhibition is 59% (active).

Consider `CC(C)NC(=O)c1sc(=S)n2c1[nH]c(=O)c1ccc(C(=O)NCCc3ccc(Cl)cc3)cc12`, for which the inhibition is 42.5%.

Turning to `CSc1cccc(NS(=O)(=O)c2ccc(-c3coc(C)n3)cc2)c1`, the inhibition was 24.6%.

On to `CCOc1ccc(C(=O)C(CCC(CN(C)C)C(=O)c2ccc(OCC)cc2)CN(C)C)cc1` (centres undefined), for which the inhibition is 12.6%.

In the case of `CCSc1nsc(NC(=O)Nc2cccc(C(C)=O)c2)n1`, the inhibition was 30.4%.

For `Cc1ccccc1CN(CC(=O)Nc1cccc([N+](=O)[O-])c1)S(=O)(=O)c1ccc(Cl)cc1`, the inhibition was -15.8%.

Turning to `Fc1ccc(F)c(CNc2ncnc3cc(Cl)ccc23)c1`, the inhibition is 8.3%.

Turning to `Cc1cc(Cl)c(S(=O)(=O)N2CCSCC2)cc1OCC(=O)NC1CCCCC1`, the inhibition is 44.2%.

`O=C(c1ccc(S(=O)(=O)c2ccc(F)cc2)c([N+](=O)[O-])c1)N1CCCCCC1`: the inhibition is 27.8%.

For `CCOc1ccc(NC(=O)c2ccccc2NS(=O)(=O)c2ccc(F)cc2)c([N+](=O)[O-])c1`, the inhibition is 11.5%.

With `Cc1ccc2nc(NC(=O)CSCC(=O)OCC(=O)c3ccc(Br)cc3)sc2c1`, the inhibition was 75.2% (active).

As to `Cc1ccc(N=Cc2cc(Cc3ccccc3Cl)cc([N+](=O)[O-])c2O)c(O)c1`, the inhibition was 70.8% (active).

With `O=C(CCC(=O)N1CCOc2ccccc21)NCc1ccccn1`, the inhibition was 18.7%.

`COc1cccc(CN(C)C(=O)CNC(=O)c2ccc(-c3ccccc3)cc2)c1OC`: the inhibition was 57% (active).

For `CCS(=O)(=O)c1ccc2oc(SCC(=O)NC3CCCC(C)C3C)nc2c1` (centres undefined), the inhibition was 15.3%.

In the case of `O=[N+]([O-])c1ccc(O)c(/C=N/Nc2ncnc3c2cnn3-c2ccccc2)c1`, the inhibition is 46.3%.

For the compound `O=C(c1cnc(N2CCN(c3ccccn3)CC2)c2ccccc12)N1CCN(c2cccc(Cl)c2)CC1`, the inhibition is 53.2% (active).

For `O=S(=O)(c1ccc2c(c1)OCCO2)N1CCN(c2ncnc3sccc23)CC1`, the inhibition was 53.4% (active).

As for `CCc1ccc(NC(=O)C2CCN(S(=O)(=O)c3ccc4c(c3)CC(C)N4C(C)=O)CC2)cc1` (centres undefined), the inhibition is 70% (active).

`CCN(CC)S(=O)(=O)c1cccc(NC(=O)CNc2cccc(S(=O)(=O)N3CCCC3)c2)c1`: the inhibition was 41.7%.

On to `O=C(Nc1ccc(Cc2ccncc2)cc1)c1ccc(S(=O)(=O)N2CCCC2)cc1`, for which the inhibition is 50.3% (active).

On to `CCOC(=O)c1sc(N2C(=O)C(O)=C(C(=O)c3ccco3)C2c2cccc([N+](=O)[O-])c2)nc1C` (centres undefined), for which the inhibition was 23.8%.

As to `COc1cc(/C=N/Nc2nc3c(c(=O)n(C)c(=O)n3C)n2Cc2ccccc2)ccc1OC(=O)c1ccco1`, the inhibition was 52.5% (active).

Consider `O=C(O)CCC(=O)Nc1cccc(-c2csc(-c3ccccc3)n2)c1`, for which the inhibition is 41.9%.

Take `COc1cc(/C=N/NC(=O)c2ccc(COc3cc(C)ccc3C(C)C)cc2)cc(OC)c1O`: the inhibition was 40.7%.

`Oc1ccc(Cl)cc1/C=C/c1ccc2cccc(O)c2n1`: the inhibition is 8.6%.

For the compound `O=C(Nc1ccc(CN2CCOCC2)cc1)c1ccc(-c2ccc(Cl)cc2Cl)o1`, the inhibition was 44.2%.

Regarding `O=C1C(Cl)=C(Nc2ccc(O)cc2)C(=O)c2ccccc21`, the inhibition is 30.4%.

Take `COc1ccc(-c2cn[nH]c2-c2ccc(OC)cc2O)cc1`: the inhibition is 69.2% (active).

On to `Cc1c(-c2ccccc2)oc2c(C(=O)N3CCN(c4ccc([N+](=O)[O-])cc4)CC3)cccc2c1=O`, for which the inhibition was 60.9% (active).

Take `Cc1ccc(C(=O)NC2CCCc3c2cnn3-c2ccc(F)cc2F)cn1` (centres undefined): the inhibition was 71.6% (active).

Regarding `O=C(Oc1c(-c2ccccc2)c(=O)n2c3c(cccc13)CC2)c1ccc(Cl)cc1`, the inhibition is 90.1% (active).

In the case of `CN1C(=O)/C(=C/c2cc(N=Nc3ccccc3)ccc2O)SC1=S`, the inhibition is 98.2% (active).

As for `O=C(c1ccccc1)c1ccc2nc(-c3ccc(NC(=O)c4ccccc4Br)cc3)[nH]c2c1`, the inhibition was 11.7%.

Regarding `COc1cc([N+](=O)[O-])cc2sc(NC(=O)c3c(F)cccc3F)nc12`, the inhibition was 16.4%.

`N#C/C(=C(/O)COC(=O)CSc1ccc2ccccc2c1)c1nc2ccccc2[nH]1`: the inhibition is 90.4% (active).

Take `CC1(C)C=C2[C@H]3CC[C@@H]4[C@@]5(C)CCC(=O)C(C)(C)[C@@H]5CC[C@@]4(C)[C@]3(C)CC[C@@]2(C(=O)O)CC1`: the inhibition is 1.3%.

Consider `O=[N+]([O-])c1cc(Cl)c(O)c2ncccc12`, for which the inhibition was 102% (active).

On to `Cc1ccc2c(c1)CCCN2S(=O)(=O)c1cccc(C(=O)Nc2ccccc2C(=O)O)c1`, for which the inhibition was 5.4%.

As to `NC(=S)Nc1cccc2cn[nH]c12`, the inhibition was 75.7% (active).

Regarding `O=C(OCn1ncc(Cl)c(Cl)c1=O)c1ccc(F)cc1`, the inhibition is 83.1% (active).

As to `CCCC(=O)NC(c1cccs1)c1cc([N+](=O)[O-])c2cccnc2c1O` (centres undefined), the inhibition is 71.3% (active).

As for `CC1Sc2ccc(S(=O)(=O)CCC(=O)N3CCN(c4ccccc4F)CC3)cc2NC1=O` (centres undefined), the inhibition is 39.3%.

With `Cn1cnnc1Sc1ccc(/C=C/C(=O)c2ccc(O)cc2)cc1[N+](=O)[O-]`, the inhibition was 6.7%.

As to `CC(C)n1c(CN(C)Cc2ccccc2)nc2c1c(=O)n(C)c(=O)n2C`, the inhibition was 38.7%.

With `COc1ccc(-c2cn[nH]c2-c2ccc(O)cc2O)cc1`, the inhibition was 51% (active).

`CN(C)S(=O)(=O)Oc1cccc(C(=O)Nc2ccc(Cl)c(Cl)c2)c1`: the inhibition is -28.2%.

As for `Clc1ccccc1Cc1noc(CN2CCN(c3cnccn3)CC2)n1`, the inhibition is 7.7%.

Regarding `O=c1c(Cl)c(Cl)cnn1Cc1nnc(-c2ccc(Cl)cc2)o1`, the inhibition was 51.5% (active).

In the case of `CC(=O)/C=C/n1c(=S)oc2ccccc21`, the inhibition is 94.2% (active).

With `CN1C(=O)C(C)(C)c2cc(S(=O)(=O)N3CCN(c4ccccc4)CC3)ccc21`, the inhibition was 16%.

Take `Cc1ccc(CNC(=O)C2CCCN(S(=O)(=O)c3cccc4nonc34)C2)cc1` (centres undefined): the inhibition was 43.1%.

In the case of `CCCCN1/C(=C/c2ccc3ccccc3[n+]2CC)Sc2ccccc21`, the inhibition was 45.1%.

Consider `CC1=C(C(=O)OCc2ccc3c(c2)OCO3)C(c2ccc(O)c([N+](=O)[O-])c2)NC(=O)N1` (centres undefined), for which the inhibition was 58% (active).

With `CCCCCCc1cc2cc(-c3nnc(-c4ccccc4O)o3)c(=O)oc2cc1O`, the inhibition is 22.1%.

As for `C=CCN(C(=O)CCc1ccccc1OC)c1nc(-c2ccc(S(C)(=O)=O)cc2)cs1`, the inhibition is -10.1%.

On to `O=C(Cc1ccc(Cl)cc1)Nc1ncc([N+](=O)[O-])s1`, for which the inhibition is 16.3%.

For `Cc1ccc(N=c2oc3cc(O)ccc3cc2C(N)=O)cc1`, the inhibition is 72.5% (active).

Take `CN(c1ccccc1)S(=O)(=O)c1cc(C(=O)Nc2nc3ccccc3[nH]2)ccc1Cl`: the inhibition is 31.3%.

For the compound `O=C1NC(=O)/C(=C\c2ccc(Oc3cnccn3)cc2)S1`, the inhibition was -64.2%.

Consider `COc1cc(C(=O)Nc2sc3c(c2C(=O)NCc2ccco2)CCCC3)cc(OC)c1OC`, for which the inhibition is -39.2%.

As for `Cc1ccc(CNC(=O)[C@H](C)[C@H]2C[C@]2(C)[C@H](NC(=O)OCc2ccccc2)c2ccccc2)o1`, the inhibition was 1.6%.

Take `CCC(C)[C@@H](NC(=O)OC(C)(C)C)c1nnc(S(=O)(=O)Cc2cccc(C)c2)o1` (some centres undefined): the inhibition is 45.7%.

Take `Cn1cc(C(=O)CCl)c2ccccc21`: the inhibition was 77.1% (active).

With `COc1cc(OC)cc(-c2nnc(NC(=O)c3ccc4c(c3)OCCO4)o2)c1`, the inhibition was 105% (active).

In the case of `CCN1/C(=C/C(C)=C/c2sc3ccccc3[n+]2CC)Sc2ccccc21`, the inhibition was 71.8% (active).

Consider `CC(C)C1Nc2c(O)cc(Cl)c([N+](=O)[O-])c2C2C=CCC21` (centres undefined), for which the inhibition is 74.1% (active).

In the case of `Cn1nccc1C(=O)N/N=C/c1c(O)ccc2ccccc12`, the inhibition is 66.6% (active).

As for `COc1cccc(Nc2nc(NCCO)c3ccccc3n2)c1`, the inhibition is 69.6% (active).

For the compound `Cn1c(Sc2ccc(Cl)cc2)c(C=O)c2ccccc21`, the inhibition was 34.4%.

Take `CCOc1ccc2nc(SCc3ccc(CC(=O)O)cc3)c(C#N)cc2c1`: the inhibition was 64.6% (active).

For the compound `Cc1ccc(NC(=O)c2ccccc2NS(=O)(=O)c2ccc(Cl)s2)cc1S(=O)(=O)N1CCOCC1`, the inhibition was 84.3% (active).

As for `Cc1ccc(OCCn2c(NC(=O)c3ccco3)nc3ccccc32)cc1`, the inhibition was 19.6%.

Take `CC(=O)c1c(C)[nH]c(C(=O)COC(=O)c2cccc(S(=O)(=O)N(C)c3ccccc3)c2)c1C`: the inhibition was 84.9% (active).

As for `CC(=O)c1ccc(Nc2nc3ccccc3nc2NS(=O)(=O)c2cccs2)cc1`, the inhibition is 12.2%.

Turning to `CCc1ccc(S(=O)(=O)/N=C2\C=C(Nc3cccc(C(=O)O)c3)C(=O)c3ccccc32)cc1`, the inhibition was 107% (active).

For the compound `C=CCN(CC=C)C(=S)NC(=O)c1ccc(-c2ccccc2)cc1`, the inhibition is 104% (active).

Consider `Cc1nn(-c2ccccc2)c(Cl)c1CN(C(=O)CCl)c1ccc(Cl)cc1`, for which the inhibition was 105% (active).

Regarding `Cc1nc(Nc2cnc(/C=C/c3cc(C(=O)Nc4cccc(C(F)(F)F)c4)ccc3C)cn2)cc(N2CCNCC2)n1`, the inhibition is -21.5%.

For the compound `C(=N\Nc1nc2ccccc2s1)/c1ccccn1`, the inhibition is 105% (active).

Take `CC1=C(/C=C/C(C)=N\NC(=O)c2ccncc2)C(C)(C)CCC1`: the inhibition was 3.5%.

As to `COc1ccc(N2CCN(S(=O)(=O)c3ccc4c(c3)NC(=O)C(C)S4)CC2)cc1` (centres undefined), the inhibition was 23.6%.
